Measurements published in ChEMBL document CHEMBL1961873, “Compounds: GSK PKIS; Assays: Nanosyn kinase panel” (2012).

Assays:
[1] = biological target: T1, Aurora kinase A (Homo sapiens) (UniProt O14965); settings: at 1 µM;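 further: values are mean percent inhibition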
T1 sequence (whole entry): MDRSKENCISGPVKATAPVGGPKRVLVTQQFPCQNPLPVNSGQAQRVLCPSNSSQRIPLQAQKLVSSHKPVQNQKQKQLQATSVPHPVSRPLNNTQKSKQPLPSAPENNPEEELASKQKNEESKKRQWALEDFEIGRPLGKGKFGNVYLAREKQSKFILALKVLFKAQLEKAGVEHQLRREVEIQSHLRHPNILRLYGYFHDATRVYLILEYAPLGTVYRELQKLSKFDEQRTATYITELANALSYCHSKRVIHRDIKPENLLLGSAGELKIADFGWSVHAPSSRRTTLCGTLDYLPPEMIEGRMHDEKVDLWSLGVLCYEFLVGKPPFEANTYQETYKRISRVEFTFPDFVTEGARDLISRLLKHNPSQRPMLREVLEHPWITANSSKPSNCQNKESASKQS

[2] = biological target: Aurora kinase B (Homo sapiens) (UniProt Q96GD4); settings: at 0.1 µM
[3] = biological target: Aurora kinase B (Homo sapiens) (UniProt Q96GD4); settings: at 1 µM
[4] = biological target: T2, Aurora kinase C (Homo sapiens) (UniProt Q9UQB9); settings: at 0.1 µM
T2 sequence (whole entry): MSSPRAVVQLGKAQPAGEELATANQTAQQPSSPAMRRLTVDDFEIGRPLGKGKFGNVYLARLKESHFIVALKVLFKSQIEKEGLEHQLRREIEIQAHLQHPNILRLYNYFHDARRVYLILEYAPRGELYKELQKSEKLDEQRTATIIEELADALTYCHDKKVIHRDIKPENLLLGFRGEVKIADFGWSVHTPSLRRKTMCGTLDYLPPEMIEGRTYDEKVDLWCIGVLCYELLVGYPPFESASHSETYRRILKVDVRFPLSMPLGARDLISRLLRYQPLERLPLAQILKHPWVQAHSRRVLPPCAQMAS

[5] = biological target: T2, Aurora kinase C (Homo sapiens); settings: at 1 µM
[6] = biological target: Serine/threonine-protein kinase 10 (Homo sapiens) (UniProt O94804); settings: at 0.1 µM
[7] = biological target: Serine/threonine-protein kinase 10 (Homo sapiens) (UniProt O94804); settings: at 1 µM
[8] = biological target: T3, Mitogen-activated protein kinase kinase kinase kinase 2 (Homo sapiens) (UniProt Q12851); settings: at 0.1 µM
T3 sequence (whole entry): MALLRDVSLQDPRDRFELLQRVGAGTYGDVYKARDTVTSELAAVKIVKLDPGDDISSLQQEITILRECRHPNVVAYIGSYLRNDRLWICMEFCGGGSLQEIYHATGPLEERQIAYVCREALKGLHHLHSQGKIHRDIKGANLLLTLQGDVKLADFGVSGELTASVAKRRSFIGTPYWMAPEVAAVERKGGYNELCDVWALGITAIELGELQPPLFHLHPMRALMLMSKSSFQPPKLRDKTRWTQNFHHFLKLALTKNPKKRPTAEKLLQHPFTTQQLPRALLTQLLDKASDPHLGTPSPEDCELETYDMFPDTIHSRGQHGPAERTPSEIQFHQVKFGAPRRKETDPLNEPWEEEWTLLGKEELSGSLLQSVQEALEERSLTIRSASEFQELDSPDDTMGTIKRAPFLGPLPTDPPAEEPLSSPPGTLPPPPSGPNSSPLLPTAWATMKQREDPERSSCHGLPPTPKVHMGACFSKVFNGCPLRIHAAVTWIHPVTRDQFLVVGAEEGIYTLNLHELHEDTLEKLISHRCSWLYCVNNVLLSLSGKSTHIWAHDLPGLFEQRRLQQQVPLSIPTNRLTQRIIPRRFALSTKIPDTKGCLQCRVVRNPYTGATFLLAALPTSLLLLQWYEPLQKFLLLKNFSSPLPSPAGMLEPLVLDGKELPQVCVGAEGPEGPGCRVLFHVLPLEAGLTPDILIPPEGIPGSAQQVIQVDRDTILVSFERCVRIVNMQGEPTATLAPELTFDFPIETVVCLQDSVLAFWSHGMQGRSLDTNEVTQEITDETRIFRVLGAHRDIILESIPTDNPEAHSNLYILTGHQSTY

[9] = biological target: T3, Mitogen-activated protein kinase kinase kinase kinase 2 (Homo sapiens); settings: at 1 µM
[10] = biological target: Mitogen-activated protein kinase kinase kinase kinase 4 (Homo sapiens) (UniProt O95819); settings: at 0.1 µM
[11] = biological target: Mitogen-activated protein kinase kinase kinase kinase 4 (Homo sapiens) (UniProt O95819); settings: at 1 µM
[12] = biological target: Dual specificity mitogen-activated protein kinase kinase 1 (Homo sapiens) (UniProt Q02750); settings: at 0.1 µM
[13] = biological target: Dual specificity mitogen-activated protein kinase kinase 1 (Homo sapiens) (UniProt Q02750); settings: at 1 µM
[14] = biological target: Misshapen-like kinase 1 (Homo sapiens) (UniProt Q8N4C8); settings: at 0.1 µM
[15] = biological target: Misshapen-like kinase 1 (Homo sapiens) (UniProt Q8N4C8); settings: at 1 µM
[16] = biological target: T4, Serine/threonine-protein kinase 4 (Homo sapiens) (UniProt Q13043); settings: at 0.1 µM
T4 sequence (whole entry): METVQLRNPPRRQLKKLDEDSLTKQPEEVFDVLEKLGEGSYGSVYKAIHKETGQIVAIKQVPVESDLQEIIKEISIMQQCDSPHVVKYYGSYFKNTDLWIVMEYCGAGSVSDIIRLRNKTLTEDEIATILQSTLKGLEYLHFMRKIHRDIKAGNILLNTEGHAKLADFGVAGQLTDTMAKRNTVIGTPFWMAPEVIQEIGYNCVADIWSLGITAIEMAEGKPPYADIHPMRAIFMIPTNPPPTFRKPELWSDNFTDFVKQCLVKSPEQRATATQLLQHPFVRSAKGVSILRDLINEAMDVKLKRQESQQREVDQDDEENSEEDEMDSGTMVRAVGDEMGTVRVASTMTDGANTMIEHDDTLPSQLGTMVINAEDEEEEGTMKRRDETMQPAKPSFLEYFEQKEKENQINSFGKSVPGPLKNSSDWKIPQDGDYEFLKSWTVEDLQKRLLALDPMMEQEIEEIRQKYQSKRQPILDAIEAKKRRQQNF

[17] = biological target: T4, Serine/threonine-protein kinase 4 (Homo sapiens); settings: at 1 µM
[18] = biological target: T5, Serine/threonine-protein kinase 3 (Homo sapiens) (UniProt Q13188); settings: at 0.1 µM
T5 sequence (whole entry): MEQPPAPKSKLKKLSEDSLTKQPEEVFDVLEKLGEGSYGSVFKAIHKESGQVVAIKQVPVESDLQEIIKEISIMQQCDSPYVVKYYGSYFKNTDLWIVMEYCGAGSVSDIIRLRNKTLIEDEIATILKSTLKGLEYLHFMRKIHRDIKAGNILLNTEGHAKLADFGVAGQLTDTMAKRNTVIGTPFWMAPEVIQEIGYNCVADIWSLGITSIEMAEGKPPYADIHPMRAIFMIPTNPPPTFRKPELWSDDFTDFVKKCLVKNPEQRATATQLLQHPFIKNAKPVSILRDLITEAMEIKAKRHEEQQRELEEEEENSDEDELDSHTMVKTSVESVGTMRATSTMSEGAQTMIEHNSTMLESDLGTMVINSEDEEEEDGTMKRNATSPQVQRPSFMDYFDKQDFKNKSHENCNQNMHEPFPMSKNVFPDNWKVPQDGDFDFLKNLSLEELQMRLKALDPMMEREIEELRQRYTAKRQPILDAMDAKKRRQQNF

[19] = biological target: T5, Serine/threonine-protein kinase 3 (Homo sapiens); settings: at 1 µM
[20] = biological target: Serine/threonine-protein kinase 26 (Homo sapiens) (UniProt Q9P289); settings: at 0.1 µM
Serine/threonine-protein kinase 26 (Homo sapiens), sequence (Q9P289 2-416 limits assumed): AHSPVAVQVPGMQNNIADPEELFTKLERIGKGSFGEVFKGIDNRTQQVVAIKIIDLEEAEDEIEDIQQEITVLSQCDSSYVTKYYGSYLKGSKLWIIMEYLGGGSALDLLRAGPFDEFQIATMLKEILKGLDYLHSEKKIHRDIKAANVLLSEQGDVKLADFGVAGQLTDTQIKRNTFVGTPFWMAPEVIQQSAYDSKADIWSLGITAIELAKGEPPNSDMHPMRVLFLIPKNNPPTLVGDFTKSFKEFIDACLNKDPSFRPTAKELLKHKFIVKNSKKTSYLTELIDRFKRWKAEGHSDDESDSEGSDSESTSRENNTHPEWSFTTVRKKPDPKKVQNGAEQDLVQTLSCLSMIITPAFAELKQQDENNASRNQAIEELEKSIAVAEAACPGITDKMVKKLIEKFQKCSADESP

Misshapen-like kinase 1 (Homo sapiens), sequence (Q8N4C8 whole entry, looked up): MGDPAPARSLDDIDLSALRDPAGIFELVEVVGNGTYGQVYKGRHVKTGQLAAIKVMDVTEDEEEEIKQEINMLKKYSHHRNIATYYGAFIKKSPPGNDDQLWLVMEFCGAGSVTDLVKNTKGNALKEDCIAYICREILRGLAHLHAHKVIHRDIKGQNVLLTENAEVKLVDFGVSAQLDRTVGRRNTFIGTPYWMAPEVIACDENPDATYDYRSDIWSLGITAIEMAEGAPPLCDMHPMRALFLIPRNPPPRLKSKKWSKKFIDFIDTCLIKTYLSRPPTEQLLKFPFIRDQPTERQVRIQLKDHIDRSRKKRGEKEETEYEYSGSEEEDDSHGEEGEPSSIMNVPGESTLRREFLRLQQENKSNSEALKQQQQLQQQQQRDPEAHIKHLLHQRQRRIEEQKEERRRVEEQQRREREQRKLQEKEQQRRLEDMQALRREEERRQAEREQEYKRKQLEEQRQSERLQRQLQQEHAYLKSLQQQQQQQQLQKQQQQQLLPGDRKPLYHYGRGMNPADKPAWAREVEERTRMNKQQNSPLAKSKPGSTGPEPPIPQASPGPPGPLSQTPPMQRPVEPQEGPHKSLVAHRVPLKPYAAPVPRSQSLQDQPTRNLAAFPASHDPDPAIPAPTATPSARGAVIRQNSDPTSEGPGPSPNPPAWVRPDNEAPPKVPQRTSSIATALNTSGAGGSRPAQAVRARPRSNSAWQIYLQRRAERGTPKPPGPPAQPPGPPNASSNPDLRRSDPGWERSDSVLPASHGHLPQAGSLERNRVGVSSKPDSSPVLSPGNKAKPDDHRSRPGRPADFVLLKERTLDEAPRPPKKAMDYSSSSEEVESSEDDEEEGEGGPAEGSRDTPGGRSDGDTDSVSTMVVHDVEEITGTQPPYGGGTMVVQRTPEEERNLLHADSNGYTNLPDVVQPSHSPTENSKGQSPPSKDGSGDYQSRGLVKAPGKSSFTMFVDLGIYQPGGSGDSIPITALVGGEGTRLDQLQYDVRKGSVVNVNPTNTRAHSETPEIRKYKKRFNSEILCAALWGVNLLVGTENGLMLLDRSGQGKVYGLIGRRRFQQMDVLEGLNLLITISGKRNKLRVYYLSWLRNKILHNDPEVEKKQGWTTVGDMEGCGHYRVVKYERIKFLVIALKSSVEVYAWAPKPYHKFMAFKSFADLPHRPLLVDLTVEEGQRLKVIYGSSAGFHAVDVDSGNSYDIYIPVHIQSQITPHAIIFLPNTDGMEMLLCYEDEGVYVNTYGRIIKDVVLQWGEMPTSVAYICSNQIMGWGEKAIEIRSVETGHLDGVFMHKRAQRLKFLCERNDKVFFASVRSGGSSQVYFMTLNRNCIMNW
Mitogen-activated protein kinase kinase kinase kinase 4 (Homo sapiens), sequence (O95819 2-1239 limits assumed): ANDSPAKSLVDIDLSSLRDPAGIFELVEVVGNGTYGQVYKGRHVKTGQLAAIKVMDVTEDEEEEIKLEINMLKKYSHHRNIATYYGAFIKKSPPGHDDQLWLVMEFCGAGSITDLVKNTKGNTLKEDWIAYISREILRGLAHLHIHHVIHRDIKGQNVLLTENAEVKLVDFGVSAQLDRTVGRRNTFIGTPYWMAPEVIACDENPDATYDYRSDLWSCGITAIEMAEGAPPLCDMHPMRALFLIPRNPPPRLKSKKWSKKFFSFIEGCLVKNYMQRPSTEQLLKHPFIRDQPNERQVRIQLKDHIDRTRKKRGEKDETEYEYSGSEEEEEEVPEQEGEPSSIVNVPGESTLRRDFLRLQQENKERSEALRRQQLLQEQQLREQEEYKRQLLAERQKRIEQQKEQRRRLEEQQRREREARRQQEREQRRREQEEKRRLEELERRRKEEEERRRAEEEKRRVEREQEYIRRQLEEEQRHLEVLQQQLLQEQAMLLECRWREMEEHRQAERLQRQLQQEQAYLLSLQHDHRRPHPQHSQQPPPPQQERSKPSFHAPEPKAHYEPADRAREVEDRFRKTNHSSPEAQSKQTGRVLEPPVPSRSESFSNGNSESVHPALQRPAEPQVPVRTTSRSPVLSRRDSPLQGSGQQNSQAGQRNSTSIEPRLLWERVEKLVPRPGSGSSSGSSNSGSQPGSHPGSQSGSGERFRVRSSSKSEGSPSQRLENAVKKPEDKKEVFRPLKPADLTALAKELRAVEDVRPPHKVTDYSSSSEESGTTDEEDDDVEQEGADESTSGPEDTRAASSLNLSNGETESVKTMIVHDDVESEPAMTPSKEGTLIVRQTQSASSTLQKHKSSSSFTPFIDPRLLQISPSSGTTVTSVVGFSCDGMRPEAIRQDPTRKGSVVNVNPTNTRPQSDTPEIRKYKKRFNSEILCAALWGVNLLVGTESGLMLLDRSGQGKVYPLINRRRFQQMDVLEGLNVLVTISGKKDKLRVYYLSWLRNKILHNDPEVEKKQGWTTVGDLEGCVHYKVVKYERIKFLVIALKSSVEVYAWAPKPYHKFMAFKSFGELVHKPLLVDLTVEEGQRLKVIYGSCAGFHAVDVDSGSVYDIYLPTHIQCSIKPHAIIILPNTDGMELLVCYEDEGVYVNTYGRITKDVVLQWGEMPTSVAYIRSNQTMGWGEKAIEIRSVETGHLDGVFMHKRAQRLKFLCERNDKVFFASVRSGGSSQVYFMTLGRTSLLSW
Serine/threonine-protein kinase 10 (Homo sapiens), sequence (O94804 whole entry, looked up): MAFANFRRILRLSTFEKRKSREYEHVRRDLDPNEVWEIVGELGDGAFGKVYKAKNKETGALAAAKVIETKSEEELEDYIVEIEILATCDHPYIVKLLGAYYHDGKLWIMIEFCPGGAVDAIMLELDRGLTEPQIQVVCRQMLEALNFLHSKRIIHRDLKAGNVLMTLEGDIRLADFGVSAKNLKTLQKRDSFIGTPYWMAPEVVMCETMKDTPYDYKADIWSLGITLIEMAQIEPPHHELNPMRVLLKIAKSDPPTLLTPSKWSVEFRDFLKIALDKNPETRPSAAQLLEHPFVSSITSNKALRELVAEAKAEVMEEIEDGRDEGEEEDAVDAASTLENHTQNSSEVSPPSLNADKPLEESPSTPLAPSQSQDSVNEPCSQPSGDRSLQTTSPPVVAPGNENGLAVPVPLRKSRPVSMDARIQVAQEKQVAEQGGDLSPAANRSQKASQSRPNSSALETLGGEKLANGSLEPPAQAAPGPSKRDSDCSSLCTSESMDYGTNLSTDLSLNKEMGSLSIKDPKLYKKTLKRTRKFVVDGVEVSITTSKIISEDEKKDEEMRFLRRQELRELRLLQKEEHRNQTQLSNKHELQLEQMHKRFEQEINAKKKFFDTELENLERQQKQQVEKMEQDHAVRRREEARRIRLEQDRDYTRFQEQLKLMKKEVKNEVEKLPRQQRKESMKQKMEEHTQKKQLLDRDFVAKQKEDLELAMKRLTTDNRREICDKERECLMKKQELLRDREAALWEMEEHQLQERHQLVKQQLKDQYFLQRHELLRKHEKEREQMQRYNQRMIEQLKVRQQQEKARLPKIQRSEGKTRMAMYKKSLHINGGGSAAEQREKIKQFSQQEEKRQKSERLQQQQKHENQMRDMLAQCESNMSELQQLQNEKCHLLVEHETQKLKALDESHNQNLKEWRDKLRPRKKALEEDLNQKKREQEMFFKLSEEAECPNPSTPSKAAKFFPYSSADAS
Dual specificity mitogen-activated protein kinase kinase 1 (Homo sapiens), sequence (Q02750 whole entry): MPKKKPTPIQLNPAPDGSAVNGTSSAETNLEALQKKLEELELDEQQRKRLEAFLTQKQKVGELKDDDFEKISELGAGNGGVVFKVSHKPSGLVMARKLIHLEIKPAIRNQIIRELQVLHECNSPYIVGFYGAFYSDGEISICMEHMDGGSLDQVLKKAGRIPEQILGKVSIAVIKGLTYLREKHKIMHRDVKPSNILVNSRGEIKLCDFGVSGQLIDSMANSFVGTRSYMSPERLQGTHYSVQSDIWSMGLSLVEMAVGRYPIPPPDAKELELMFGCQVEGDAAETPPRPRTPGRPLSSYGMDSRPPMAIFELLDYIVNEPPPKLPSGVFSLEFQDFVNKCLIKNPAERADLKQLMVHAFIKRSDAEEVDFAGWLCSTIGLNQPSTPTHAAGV
Aurora kinase B (Homo sapiens), sequence (Q96GD4 whole entry): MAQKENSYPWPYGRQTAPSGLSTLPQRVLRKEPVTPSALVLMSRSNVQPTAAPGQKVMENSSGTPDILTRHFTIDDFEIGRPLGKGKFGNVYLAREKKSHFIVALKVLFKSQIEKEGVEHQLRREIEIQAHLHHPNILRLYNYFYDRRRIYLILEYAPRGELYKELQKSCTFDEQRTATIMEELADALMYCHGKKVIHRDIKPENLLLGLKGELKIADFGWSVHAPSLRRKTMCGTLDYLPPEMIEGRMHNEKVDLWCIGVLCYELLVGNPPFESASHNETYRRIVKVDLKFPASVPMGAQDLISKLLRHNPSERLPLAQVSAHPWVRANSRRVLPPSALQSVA

COc1cc2c(cc1Nc1nc(Nc3ccsc3C(N)=O)c3cc[nH]c3n1)N(C(=O)CN(C)C)CCC2(C)C
inhibition [1]: 13.2%
inhibition [2]: 6.17%
inhibition [3]: 11.7%
inhibition [4]: 4.7%
inhibition [5]: 13.7%
inhibition [6]: 6.3%
inhibition [7]: 17.3%
inhibition [8]: 4.1%
inhibition [9]: 22.6%
inhibition [10]: 12.1%
inhibition [11]: 14.8%
inhibition [12]: 6.86%
inhibition [13]: 12.3%
inhibition [14]: 11.4%
inhibition [15]: 15.3%
inhibition [16]: 15.6%
inhibition [17]: 47.7%
inhibition [18]: 12.3%
inhibition [19]: 22.1%
inhibition [20]: 3.1%

CCn1c(-c2nonc2N)nc2c(C#CC(C)(C)O)nc(OC[C@H](N)c3ccccc3)cc21
inhibition [1]: 2.98%
inhibition [2]: 3.29%
inhibition [3]: 5.24%
inhibition [4]: 1.89%
inhibition [5]: 2.08%
inhibition [6]: 7.07%
inhibition [7]: 28.8%
inhibition [8]: 3.33%
inhibition [9]: 16%
inhibition [10]: 4.79%
inhibition [11]: 35.1%
inhibition [12]: 2.26%
inhibition [13]: 4.39%
inhibition [14]: 6.18%
inhibition [15]: 21.1%
inhibition [16]: 7.92%
inhibition [17]: 42.7%
inhibition [18]: 9.64%
inhibition [19]: 42.4%
inhibition [20]: -0.06%

O=C(Nc1n[nH]c2cc(-c3ccc(F)cc3)ccc12)C1CC1
inhibition [1]: 12.8%
inhibition [2]: 2.7%
inhibition [3]: 6.25%
inhibition [4]: 0.6%
inhibition [5]: 6.95%
inhibition [6]: 3.84%
inhibition [7]: 8.91%
inhibition [8]: 1.48%
inhibition [9]: 5.08%
inhibition [10]: 20.1%
inhibition [11]: 70.1%
inhibition [12]: 3.48%
inhibition [13]: 3.42%
inhibition [14]: 16.2%
inhibition [15]: 56%
inhibition [16]: 2.34%
inhibition [17]: 4.72%
inhibition [18]: 2.91%
inhibition [19]: 4.55%
inhibition [20]: -1.43%

CC(C)(CO)CNC(=O)c1ccc2c(c1)/C(=N/Nc1ccc(S(N)(=O)=O)cc1)C(=O)N2
inhibition [1]: 56.2%
inhibition [2]: 0.26%
inhibition [3]: 21%
inhibition [4]: 3.09%
inhibition [5]: 43%
inhibition [6]: -1.79%
inhibition [7]: 4.55%
inhibition [8]: 0.92%
inhibition [9]: 3.15%
inhibition [10]: 0.68%
inhibition [11]: 18.8%
inhibition [12]: 6.31%
inhibition [13]: 43.1%
inhibition [14]: 1.9%
inhibition [15]: 13.1%
inhibition [16]: 40.7%
inhibition [17]: 80.2%
inhibition [18]: 31.6%
inhibition [19]: 77.1%
inhibition [20]: 0.44%

COC(=O)Nc1nc2ccc(Oc3ccc(NC(=O)Nc4cccc(Cl)c4)cc3)cc2[nH]1
inhibition [1]: 0.65%
inhibition [2]: 16%
inhibition [3]: 22.7%
inhibition [4]: 16.6%
inhibition [5]: 35.3%
inhibition [6]: 14.1%
inhibition [7]: 27.1%
inhibition [8]: 0.77%
inhibition [9]: 7.45%
inhibition [10]: 0.19%
inhibition [11]: 3.87%
inhibition [12]: 1.15%
inhibition [13]: 0.9%
inhibition [14]: 2.55%
inhibition [15]: 4.97%
inhibition [16]: 2.25%
inhibition [17]: 1.87%
inhibition [18]: 3.48%
inhibition [19]: 4.19%
inhibition [20]: -1.11%

COc1cc(Nc2nccc(Nc3ccc4c(C)n[nH]c4c3)n2)cc(OC)c1OC
inhibition [1]: 66.5%
inhibition [2]: 5.08%
inhibition [3]: 24.2%
inhibition [4]: 7.34%
inhibition [5]: 79.7%
inhibition [6]: 26.1%
inhibition [7]: 77.6%
inhibition [8]: 3.12%
inhibition [9]: 7.42%
inhibition [10]: 2.17%
inhibition [11]: 12.4%
inhibition [12]: 2.25%
inhibition [13]: 4.1%
inhibition [14]: 2.58%
inhibition [15]: 11%
inhibition [16]: 5.05%
inhibition [17]: 7.86%
inhibition [18]: 5.15%
inhibition [19]: 6.19%
inhibition [20]: 1.12%

COC(=O)c1sc(-n2cnc3cc(OC)c(OC)cc32)cc1OCc1ccccc1C(F)(F)F
inhibition [1]: 32.2%
inhibition [2]: 13.9%
inhibition [3]: 54.5%
inhibition [4]: 5.23%
inhibition [5]: 54.9%
inhibition [6]: 6.81%
inhibition [7]: 21.6%
inhibition [8]: -0.16%
inhibition [9]: 3.42%
inhibition [10]: 6.34%
inhibition [11]: 10.1%
inhibition [12]: 5.37%
inhibition [13]: 4.96%
inhibition [14]: 5.47%
inhibition [15]: 11.2%
inhibition [16]: 4.68%
inhibition [17]: 9.69%
inhibition [18]: 5.78%
inhibition [19]: 9.15%
inhibition [20]: -1.48%
